Compound activity (PubChem BioAssay)
HNF4A DNA FP = change in binding of human HNF4 alpha to DNA; P41235; HNF4a-FITC DNA binding, fluorescence polarization, 1 h; activity change, % at 10 µM; hit rate 0.3% among 360,000; in the data active means activity change above about 30%, passing the limit was not always enough
Fh CTSL1 inh = counter-screen for PFM18AAP inhibitors: inhibitors of F. hepatica cathepsin L1 | recombinant F. hepatica cathepsin L1, Z-Leu-Arg-MCA fluorescence | inhibition, % at 5.96 µM | hit rate 0.49% among 300,000;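 active means inhibition above the mean of all tested compounds plus 3 SD, set per screening campaign, cut at about 17% in these data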
TPT1 inhibitor = blocks Candida albicans tRNA 2'-phosphotransferase | inhibition, % at 5 µM | recombinant caTPT1, FP RNA substrate dephosphorylation | AID 1962 | hit rate 0.81% among 300,000;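 active means inhibition above the mean of all tested compounds plus 3 SD, set per screening campaign, cut at about 24% in these data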
Rpn11 inh = Rpn11 (human) deubiquitinase inhibition. inhibition, % at 20 µM. hit rate 0.59% among 360,000. human 26S proteasome, Ub4-pepOG fluorescence polarization; 20S core pre-blocked with epoxomicin;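 active means inhibition at 20 µM, scaled to each plate's controls, above about 33%, limit read from the data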
Target sequence (O00487 whole entry, looked up): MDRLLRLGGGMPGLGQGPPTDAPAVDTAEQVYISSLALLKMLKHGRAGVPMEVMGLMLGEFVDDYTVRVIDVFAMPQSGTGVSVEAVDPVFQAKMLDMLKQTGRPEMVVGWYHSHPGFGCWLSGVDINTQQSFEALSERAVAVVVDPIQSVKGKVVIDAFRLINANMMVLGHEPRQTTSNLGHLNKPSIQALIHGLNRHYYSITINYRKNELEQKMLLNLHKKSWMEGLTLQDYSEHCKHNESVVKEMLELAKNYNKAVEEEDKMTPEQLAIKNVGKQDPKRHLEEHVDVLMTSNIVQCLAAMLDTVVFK
PHOSPHO1 inh = PHOSPHO1 (human) inhibition; recombinant PHOSPHO1, absorbance phosphatase assay; inhibition, % at 13.3 µM; hit rate 1.1% among 290,000; Q8TCT1; in the data active means inhibition above about 60%
Target sequence (Q8TCT1 whole entry, looked up): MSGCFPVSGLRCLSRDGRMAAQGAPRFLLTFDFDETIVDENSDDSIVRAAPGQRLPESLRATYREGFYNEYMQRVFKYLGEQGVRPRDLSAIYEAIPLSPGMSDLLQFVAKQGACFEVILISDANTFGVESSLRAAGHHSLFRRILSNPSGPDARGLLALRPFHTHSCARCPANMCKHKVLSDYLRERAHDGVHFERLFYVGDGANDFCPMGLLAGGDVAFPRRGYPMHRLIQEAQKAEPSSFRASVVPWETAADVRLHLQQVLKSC
CendR NRP1 mod = alters CendR peptide binding to human NRP-1 | inhibition, % at 25 µM | O14786 | AID 602438 | hit rate 0.85% among 360,000 | FAM-RPARPAR peptide binding to NRP-1, fluorescence polarization;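 active means inhibition or corrected inhibition above about 18%, plus a signal ratio from 0.5 to 1.5, limit read from the data, passing the limit was not always enough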
Rpn11 inh conf = confirmation of human proteasome Rpn11 inhibitors | shares compounds with Rpn11 inh | purified human 26S proteasome, Ub4-pepOG fluorescence polarization; proteasome pretreated with epoxomicin | inhibition, % at 20 µM | hit rate 29% among 1,900
MMP-2 counter = counter-screen for RPN11 inhibitors: inhibition of human MMP-2; inhibition, % at 20 µM; shares compounds with Rpn11 inh; AID 602330; recombinant MMP-2, FRET peptide cleavage fluorescence; hit rate 4% among 1,900;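 further: human MMP-2 activated beforehand with APMA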
Thrombin inh = thrombin (bovine) inhibition counter-screen | shares compounds with Rpn11 inh | bovine thrombin cleavage of Ub4-pepOG, fluorescence polarization | inhibition, % at 20 µM | hit rate 13% among 1,900;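 active means mean inhibition at least 40% at 20 µM, or signal 3 deviations below plate average, so some actives read negative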
Each line names hits and unclear results; the compound was inactive in the other large screens (follow-up assays come after a bar, where shown). In the library only some 3.3% were active in any assay of this set; here they are far more common. Unless noted, no stated cut-off is given here; in the data, active means inhibition above about 40%; inactive means the rest.

CCCCCCCCCCCC1N=C(N)NC(CCCO)=C1C(=O)OC (centres undefined)	Rpn11 inh 85.9 (no result: Fh CTSL1 inh, TPT1 inhibitor, PHOSPHO1 inh) | Rpn11 inh conf 49.3 | MMP-2 counter inactive | Thrombin inh inactive
O=C1CSC(=S)N1N=Cc1c[nH]c2ccc(Br)cc12	Rpn11 inh 61.1 (no result: Fh CTSL1 inh, TPT1 inhibitor, PHOSPHO1 inh) | Rpn11 inh conf inactive | MMP-2 counter inactive | Thrombin inh inactive
O=C1N/C(=N/NC(=O)c2cccc3ccccc23)S/C1=C\c1ccccc1OCc1ccccc1	Rpn11 inh 45 (no result: Fh CTSL1 inh, TPT1 inhibitor) | Rpn11 inh conf inactive | MMP-2 counter inactive | Thrombin inh inactive
CCOc1ccc(/C=C2\SC(=S)N(CCC(=O)Nc3ccc(C(=O)O)cc3)C2=O)cc1	Rpn11 inh 44 | Rpn11 inh conf inactive | MMP-2 counter inactive | Thrombin inh inactive
CCOC(=O)c1cc(-c2ccccc2)sc1NC(=O)C(C)N1C(=O)NC(C)(c2ccc(Cl)cc2)C1=O (centres undefined)	HNF4A DNA FP 51, Rpn11 inh 120 | Rpn11 inh conf inactive | MMP-2 counter inactive | Thrombin inh inactive
CCC(CC)c1nc2cc(OC)c(OC)cc2c(=O)o1	Rpn11 inh active | Rpn11 inh conf inactive | MMP-2 counter inactive | Thrombin inh inactive
C=CCn1cnc2c(c1=O)c1nc3ccccc3nc1n2/N=C/c1cccc(OC)c1OC	Rpn11 inh 192 | Rpn11 inh conf inactive | MMP-2 counter inactive | Thrombin inh inactive
Cc1ccc(-c2c(C)c(-c3ccc(F)cc3)nc(N)c2C#N)o1	Rpn11 inh 42 | Rpn11 inh conf inactive | MMP-2 counter inactive | Thrombin inh inactive
CN(Cc1ccccc1)c1nc2c(c(=O)[nH]c(=O)n2C)n1C	none
COc1ccccc1CNC(=O)c1cc(-c2ccccc2C)nn1CC1CC(c2cccnc2)=NO1 (centres undefined)	none (no result: Fh CTSL1 inh, TPT1 inhibitor, PHOSPHO1 inh)
CC1(C)Cc2c(sc(NC(=O)COc3cccc4ccccc34)c2C#N)C(C)(C)N1	HNF4A DNA FP 213.7, Rpn11 inh 53.9 | Rpn11 inh conf inactive | MMP-2 counter inactive | Thrombin inh inactive
COc1ccc(-c2ccc(/C=C3/C(=N)N4C=CSC4=NC3=O)o2)c([N+](=O)[O-])c1	Rpn11 inh 41 | Rpn11 inh conf inactive | MMP-2 counter inactive | Thrombin inh inactive
Cc1nn(C)cc1C=NCCOCc1ccccc1	none
Cc1onc(-c2c(F)cccc2Cl)c1C(=O)OCC(=O)c1c[nH]c2ccccc12	Rpn11 inh 57.7 | Rpn11 inh conf inactive | MMP-2 counter inactive | Thrombin inh inactive
CN1CCN(C(=O)c2cc(Br)cn2C)CC1	none
Cc1cc(-n2cc(Br)c(=O)[nH]c2=O)nc(-c2ccccc2)n1	none
Cc1cccc(CN2[C@H](CO)C=CS2(=O)=O)c1	none (no result: Fh CTSL1 inh, TPT1 inhibitor, PHOSPHO1 inh)
Cn1c(CO)cnc1SCc1ccc(Cl)cc1	Rpn11 inh 107 | Rpn11 inh conf inactive | MMP-2 counter inactive | Thrombin inh inactive
O=C(C[C@H]1C[C@H](C(=O)N2CCCCC2)[C@@]2(CCc3ccccc3)c3[nH]c4cc(-c5ccco5)ccc4c3CCN2C1=O)NCc1ccco1	Rpn11 inh 78 (no result: Fh CTSL1 inh, TPT1 inhibitor, PHOSPHO1 inh) | Rpn11 inh conf inactive | MMP-2 counter inactive | Thrombin inh inactive
COC(=O)c1sc(NC(=O)/C=C/c2ccccc2Cl)nc1C	HNF4A DNA FP 47, Rpn11 inh 55 | Rpn11 inh conf inactive | MMP-2 counter inactive | Thrombin inh inactive
O=C(CSc1nnc(-c2cnccn2)n1Cc1ccco1)c1ccc(Cl)cc1	none
O=C(C[C@H]1C[C@H](C(=O)N2CCCCC2)[C@@]2(CCc3ccccc3)c3[nH]c4cc(-c5ccco5)ccc4c3CCN2C1=O)NCc1cccc(C(F)(F)F)c1	Rpn11 inh 61 (no result: Fh CTSL1 inh, TPT1 inhibitor, PHOSPHO1 inh) | Rpn11 inh conf inactive | MMP-2 counter inactive | Thrombin inh inactive
Cc1cc(C(C#N)c2ccc(Cl)cc2)c(Cl)cc1NC(=O)c1cc(I)cc(I)c1O (centres undefined)	Rpn11 inh 47 (no result: PHOSPHO1 inh) | Rpn11 inh conf inactive | MMP-2 counter inactive | Thrombin inh inactive
CC(=O)c1ccc(/C=C/c2nc3ccccc3n2C)o1	none
Cc1cc(Br)ccc1OCC(=O)NNC(=O)c1ccc(NC(=O)C2CC2)cc1	Rpn11 inh 55.2 | Rpn11 inh conf inactive | MMP-2 counter inactive | Thrombin inh inactive
Fc1ccc(Cn2nnnc2CN2CCc3ccccc3C2)cc1	none
COc1ccc(-n2nc(C(=O)NCC(=O)Nc3ccccn3)c3ccccc3c2=O)cc1Cl	Rpn11 inh 102 (no result: Fh CTSL1 inh, TPT1 inhibitor) | Rpn11 inh conf inactive | MMP-2 counter inactive | Thrombin inh inactive
Cc1ccc(S(=O)(=O)N2[C@H](CC(=O)c3ccc(Cl)c(Cl)c3)OC[C@@H]2C)cc1	none (no result: Fh CTSL1 inh, TPT1 inhibitor, Rpn11 inh, PHOSPHO1 inh)
COC(=O)c1ccc(NC(=O)c2ccc(NC(=O)c3ccco3)cc2)cc1	HNF4A DNA FP 102, Rpn11 inh 96 | Rpn11 inh conf 85 | MMP-2 counter inactive | Thrombin inh inactive
COc1cccc(Oc2c(C)oc3c(CN4CCOCC4)c(O)ccc3c2=O)c1	none (no result: Fh CTSL1 inh, TPT1 inhibitor, PHOSPHO1 inh)
Cc1nnc(C)c2c(C)n(C(c3ccccc3)c3ccccc3)c(C)c12	Rpn11 inh 43 | Rpn11 inh conf inactive | MMP-2 counter inactive | Thrombin inh inactive
Oc1c(C=Nc2cccnc2)sc2ccccc12	none
FC(F)(F)c1cc(Oc2ccccc2)ncc1-c1nnc(-c2ccccc2Cl)o1	none
O=C1C(=Cc2cn(-c3ccccc3)nc2-c2ccc(OCc3ccccc3)cc2)SC(=S)N1CCS(=O)(=O)O	Rpn11 inh 98 (no result: Fh CTSL1 inh, TPT1 inhibitor, PHOSPHO1 inh) | Rpn11 inh conf 90 | MMP-2 counter inactive | Thrombin inh 134
CCCCN1C(=O)C(CC(=O)NCc2cccs2)CC(C(=O)N(CC)CC)=C1C (centres undefined)	none (no result: Fh CTSL1 inh, TPT1 inhibitor, PHOSPHO1 inh)
Cc1cc(=O)n2nc(N3CCC(C(=O)Nc4cccc(Cl)c4C)CC3)sc2n1	none
CCc1ccc(OCC(=O)Nc2ccc(-c3nc4ccccc4o3)c(O)c2)cc1	Rpn11 inh 128 | Rpn11 inh conf inactive | MMP-2 counter inactive | Thrombin inh inactive
N#Cc1c(F)cccc1NCCCn1ccnc1	none (no result: PHOSPHO1 inh)
COc1ccc(N2C(=O)CSC23C(=O)N(CC(=O)NC2CCCC2)c2ccccc23)cc1 (centres undefined)	none
CCc1ccc2c(c1)Sc1ccccc1CC2N1CCN(C)CC1 (centres undefined)	none (no result: PHOSPHO1 inh)
Cc1cc(C)cc(NC(=O)C(OC(=O)c2ccc(NC(=O)CC#N)cc2)c2ccccc2)c1 (centres undefined)	Rpn11 inh 48.5 (no result: PHOSPHO1 inh) | Rpn11 inh conf inactive | MMP-2 counter inactive | Thrombin inh inactive
COc1cc(NC(=O)CCCn2c(=S)[nH]c3ccccc3c2=O)cc(OC)c1OC	none
Cc1nnc(N=c2ssnc2Cl)o1	none (no result: Fh CTSL1 inh, TPT1 inhibitor, PHOSPHO1 inh)
O=C(N/N=C/c1cc(Cl)ccc1O)c1ccc(Br)cc1	Rpn11 inh 166 | Rpn11 inh conf 177 | MMP-2 counter inactive | Thrombin inh inactive
